Data taken from PubChem BioAssay AID743395 (Broad Institute, 2014).
The campaign covered roughly 1,200 compounds. About 480 (40%) were called active. No rule for the calls is given here. So high a share suggests a set chosen from earlier hits. Only a sample is shown. Results with a measured potency or affinity are listed apart.

assay: viability loss in human hepatoma cells – cell-based, CellTiter-Glo luminescence, cherry-pick, set 2, cytotoxicity control, dose response (AID 743395); conditions: HepG2 viability, CellTiter-Glo ATP luminescence, 72 h; series mostly up to 26 µM

Compound | outcome
CCOC(=O)c1[nH]c(C)c(/C(O)=C2\C(=O)C(=O)N(CCCN3CCOCC3)C2c2cccs2)c1C (stereo not given) | inactive
CC(C)CC1Nc2ncnc(N3CCN(c4ccccn4)CC3)c2N(Cc2ccc(Br)cc2)C1=O (stereo not given) | inactive
COc1ccc(-n2nnnc2C(c2ccccc2)N2CCN(C/C=C/c3ccccc3)CC2)cc1 (stereo not given) | inactive
O=C(NNC(=O)c1ccncc1)Nc1ccc(Cl)cc1 | inactive
CCN1C(=O)[C@H]2[C@@H](c3ccc(-c4ccc(Cl)c(Cl)c4)cc3)N[C@@](C)(C(=O)OC)[C@H]2C1=O | inactive
NC(=O)CC(NC(=O)Cc1ccc(Br)cc1)c1ccc(NC2CC3CCC2C3)c([N+](=O)[O-])c1 (stereo not given) | inactive
CN(C)/C=C1\C=C2C(=O)c3ccccc3N2C1=O | inactive
CC(O)CNc1nc(N)[nH]c(=O)c1N=Nc1ccccc1 (stereo not given) | inactive
CCC(C(=O)OCC(=O)C1(O)CCC2C3CCC4=CC(=O)CCC4(C)C3C(O)CC21C)C(C)C (stereo not given) | inactive
OC[C@@H]1[C@@H](c2ccccc2)C2(CN(Cc3ccccc3F)C2)N1Cc1ccccc1F | inactive
NC(=O)c1cc(Cl)ccc1OCC(=O)NC1CC1 | inactive
COc1ccc(C#Cc2ccc3c(c2)[C@@H]2[C@@H](CCN2C(=O)c2cccc(F)c2)[C@@H](CO)N3)cc1 | inactive
O=C(c1ccccc1F)N1CC[C@@H]2[C@H](CO)Nc3ccc(Br)cc3[C@@H]21 | inactive
O=C(NCc1nnnn1-c1ccc(Cl)cc1)C(=O)c1c[nH]c2ccccc12 | inactive
COc1ccc(NC(=O)N[C@@H]2CC[C@@H](CCn3cc(-c4ccc(F)cc4)nn3)O[C@@H]2CO)cc1 | inactive
NNC(=O)c1[nH]c2ccc(Cl)cc2c1-c1ccccc1 | inactive
CC1CN(S(=O)(=O)c2cccc(C(=O)Nc3cc(Cl)ccc3N3CCOCC3)c2)CC(C)O1 (stereo not given) | inactive
O=C(NC(Cc1ccccc1)C(=O)N1CCN(S(=O)(=O)c2ccccc2F)CC1)c1ccccc1 (stereo not given) | inactive
CC(C)(C)C(=O)OCc1nc(-c2ccc(O)c(O)c2)cs1 | inactive
CO[C@@H](CN(C)S(=O)(=O)c1ccc(C)cc1)[C@H](C)CN([C@H](C)CO)S(=O)(=O)c1cccc(Cl)c1 | inactive
COc1ccc(CNC(=O)c2cc3c(c(-c4cccc(-c5ccc(C#N)cc5)c4)n2)[C@@H](CCO)N([S@](=O)C(C)(C)C)C3)cc1 | inactive
COc1cccc(C(=O)c2c[nH]c(C(=O)NCCCN3CCOCC3)c2)c1 | inactive
CC(Sc1nc2ccccc2c(=O)n1C)C(=O)Nc1ccc2c(c1)OCCO2 (stereo not given) | inactive
c1ccc(CCN(Cc2ccccc2)Cc2nc(C3CC3)no2)cc1 | inactive
O=C(CCN1CCCCC1)N1CCc2c([nH]c3ccccc23)C1c1cccnc1 (stereo not given) | inactive

Compound | outcome
COc1ccc(OC)c(N/C(N)=N/c2nc(C)cc(C)n2)c1 | inactive
COc1cc(C(O)CO)ccc1OS(=O)(=O)O (stereo not given) | inactive
COc1ccc2c(c1OC)OCC2C (stereo not given) | inactive
Cc1cc(C)nc(N(C#N)Cc2cccc(Cl)c2)n1 | inactive
CCOc1ccc(C(=O)NCC(=O)NNC(=O)c2cc(C)oc2C)cc1OCC | inactive
Cc1cccc(C(=O)OCC(=O)NC(C)C2CC3CCC2C3)c1O (stereo not given) | inactive
Cc1ccc(-n2cc(-c3ccccc3)c3c(N4CCOCC4)ncnc32)cc1 | inactive
O=C(C(Cc1ccccc1)n1cccc1)N1CCCCC1 (stereo not given) | inactive
CC(C)(C)C1COc2ccccc2N1C(=O)c1cccc(Cl)c1 (stereo not given) | inactive
C/C=C/c1ccc2c(c1)O[C@@H](CN(C)C(=O)Nc1cccc(F)c1)[C@H](C)CN([C@H](C)CO)S2(=O)=O | inactive
Cc1cc2c(s1)Nc1ccccc1N=C2N1CCN(C)CC1 | inactive
CCN[C@H]1CN(CCCOC)S(=O)(=O)c2sc(S(N)(=O)=O)cc21 | inactive
Cc1cccc(N2CCN(C(=O)c3c(-c4ccccc4Cl)noc3C)CC2)c1C | inactive
O=C(c1ccc2ccccc2c1)N1CCN(Cc2ccccc2)CC1 | inactive
NC1(C(=O)O)CC1 | inactive
O=c1cnc2ccccc2n1CC1CCCCC1 | inactive
Cc1cc(C)c(/C=C2\C(=O)Nc3ccccc32)[nH]1 | inactive
Cc1cccc(N(C)S(=O)(=O)c2ccc(-c3cc(C)no3)s2)c1 | inactive
CC(OC(=O)c1cccs1)C(=O)NC1CCCCC1C (stereo not given) | inactive
Cc1cc(C(=O)N/N=C/c2ccc([N+](=O)[O-])cc2)c2ccccc2n1 | inactive
CN(C)c1ccc2c(c1)[C@@H]1C[C@@H](CC(=O)NCc3ccc(Oc4ccccc4)cc3)O[C@H](CO)[C@@H]1O2 | inactive
CCN(CC(=O)Nc1cc(Cl)ccc1-n1cncn1)Cc1nc2ccccc2c(=O)[nH]1 | inactive
Cc1cc(C(=O)N2CC=C(c3ccccc3)CC2)c2ccccc2n1 | inactive
CCN(C(=O)COC(=O)c1cc2c(s1)CCCC2)c1c(N)n(Cc2ccccc2)c(=O)[nH]c1=O | inactive
COc1ccccc1NS(=O)(=O)c1cc(-c2cnc(C3CC3)o2)ccc1C | inactive

Compound | outcome
O=S(=O)(Nc1ccc(F)cc1Cl)c1ccc(-c2cnc(C3CC3)o2)cc1 | inactive
CC(C)c1cccc(-c2csc(C(O)c3ccco3)n2)c1 (stereo not given) | inactive
COc1ccc(OC)c(-c2nnc3n2N=C(c2ccc(OC)c(OC)c2)CS3)c1 | inactive
Cc1cc(N2CCCC2)c(F)cc1/C=C\[N+](=O)[O-] | inactive
NS(=O)(=O)c1ccc2nc(NC(=O)c3ccc4c(c3)OCCO4)sc2c1 | inactive
C/C=C/c1ccc([C@@H]2[C@H](CO)N(CC3CC3)[C@H]2CNC(=O)c2ccccc2)cc1 | inactive
CCOc1ccc(S(=O)(=O)N2CCCCC2)cc1NC(=O)c1ccccc1 | inactive
COc1ccc(-c2nc(-c3cccc(C)c3)no2)cc1OC | inactive
Nc1ccc(S(=O)(=O)Nc2cnc3ccccc3n2)cc1 | inactive
COc1ccc(S(=O)(=O)Cc2ccc(C(=O)N3CCN(c4cccc(C)c4)C(C)C3)o2)cc1 (stereo not given) | inactive
Cc1ccccc1OCC(=O)OCC(=O)NCCc1ccccc1 | inactive
COC(=O)C[C@@H]1CC[C@@H]2[C@H](COc3ccc(NC(=O)c4cc(C)on4)cc3C(=O)N2C)O1 | inactive
CC(=O)N1Cc2cc(C(=O)NCC(F)(F)F)nc(-c3cccc(-c4cccnc4)c3)c2[C@@H]1CCO | inactive
CN(Cc1c(F)cccc1Cl)C(=O)c1ccc(NC(=O)CC2SC(N3CCCCC3)=NC2=O)cc1 (stereo not given) | inactive
Cc1noc(NS(=O)(=O)c2ccc(N/C=C\C(=O)c3ccccc3)cc2)c1C | inactive
COc1cc(OC)cc(C(=O)NC(=S)Nc2ccc3oc(=O)ccc3c2)c1 | inactive
O=C(c1[nH]ncc1-c1ccc(Cl)cc1)C1CO1 (stereo not given) | inactive
Cc1cc2nnc(SCC(=O)NCc3ccco3)n2c2ccccc12 | inactive
S=C(NCc1ccco1)NCC1CCCO1 (stereo not given) | inactive
CCCCC1(C2CCCC2)NC(=O)NC1=O (stereo not given) | inactive
CNS(=O)(=O)c1cccc(C(=O)OCC(=O)c2cc(C)n(CC3CCCO3)c2C)c1 (stereo not given) | inactive
O=Cc1ccccc1OCc1ccc2c(c1)OCO2 | inactive
CCOC1=C2[C@@H](CN(S(=O)(=O)c3ccc(C)cc3)[C@H]2c2ccc(Cl)cc2)[C@H]2C(=O)N(c3ccccc3)C(=O)[C@H]2C1 | inactive
COc1cc(C(=O)c2cocc2C(=O)c2ccc3c(c2)OCO3)cc(OC)c1OC | inactive
COc1ccc(N(C)S(=O)(=O)c2cccc(C(=O)NCC3CCCCC3)c2)cc1 | inactive

Compound | outcome
COCCNC(=O)C1CCCN(C(=O)c2ccc3sccc3c2)CC1 (stereo not given) | inactive
COc1ccc2c(c1)[nH]c1c(=O)n(/N=C/c3ccc(OC)c(CN4CCCC4)c3)cnc12 | inactive
COc1ccc2c3c([nH]c2c1)[C@H](CO)N(C(=O)Nc1ccc(F)cc1)CC31CCN(S(=O)(=O)c2ccccc2)CC1 | inactive
COCC(=O)N1C[C@@H]2[C@H](c3ccccc31)[C@H](CO)N2Cc1ccc(OC)cc1 | inactive
CCCNC(=O)N1CC2(CN(CC3CCCCC3)C2)c2c(n(C)c3cc(OC)ccc23)[C@H]1CO | inactive
COc1ccc2c3c(n(C)c2c1)[C@H](CO)NCC31CCN(Cc2cc(-c3ccccc3)on2)CC1 | inactive
Cc1sc(NC(=S)NC(=O)CCc2ccccc2)c(C(N)=O)c1C | inactive
COCCNC(=O)NC12CC3(C)CC(C)(CC(C)(C3)C1)C2 | inactive
COc1ccccc1C(=O)Nc1onc(C)c1C#N | inactive
COc1cccc(N2CCN(C(=O)c3ccc(CS(=O)c4ccc(Cl)cc4)o3)CC2)c1 (stereo not given) | inactive
COc1cccc(CNC(=O)CSc2nc3ccc(C)cc3[nH]2)c1 | inactive
CC(C)(C)c1csc(NC(=O)Cc2cccs2)n1 | inactive
Cc1ccc(S(=O)(=O)N[C@H](C(=O)OCC(=O)NC(=O)C2CCCCC2)C(C)C)cc1 | inactive
CN1CCN(C(=O)c2ccc(CN(c3ccccc3)S(=O)(=O)c3ccccc3)cc2)CC1 | inactive
CC(C)c1ccc(NC(=O)CN2C(=O)NC3(CCCCCCC3)C2=O)cc1 | inactive
CSc1ccccc1NC(=O)COC(=O)CCC(=O)c1ccc(F)cc1 | inactive
CC(=O)OCCn1c2nc(=O)[nH]c(=O)c-2nc2cc(C)c(C)cc21 | inactive
COc1cccc(NC(=O)N(C)C[C@H]2OCc3ccccc3-c3c(n(C)c4ccccc34)C(=O)N([C@H](C)CO)C[C@H]2C)c1 | inactive
O=C(c1[nH]ncc1-c1cccc(Br)c1)C1CO1 (stereo not given) | inactive
CC(C)CCNC(=O)C(=O)Nc1ccc2c(c1)N(S(=O)(=O)c1cccs1)CCC2 | inactive
CCOC(=O)C1=CN(Cc2cccc(I)c2)S(=O)(=O)N(C)C1C (stereo not given) | inactive
CC(C)c1nc2oc3c(NCCO)ncnc3c2c2c1COC(C)(C)C2 | inactive
COc1ccc(-c2cnc3c(NC=O)cc(-c4ccccc4)cn23)cc1OC | inactive
O=CNc1cc(-c2ccc(C(=O)NC3CC3)cc2)cn2c(-c3ccccc3)cnc12 | inactive
COc1cc(-c2cnc3c(NC=O)cc(-c4cccc(C(F)(F)F)c4)cn23)cc(OC)c1OC | inactive
